What follows are compounds tested against Serine/threonine-protein kinase PAK 1 (Homo sapiens) (UniProt Q13153). Settings: at 1 µM.
Chain of Serine/threonine-protein kinase PAK 1 (Homo sapiens) (Q13153 whole entry): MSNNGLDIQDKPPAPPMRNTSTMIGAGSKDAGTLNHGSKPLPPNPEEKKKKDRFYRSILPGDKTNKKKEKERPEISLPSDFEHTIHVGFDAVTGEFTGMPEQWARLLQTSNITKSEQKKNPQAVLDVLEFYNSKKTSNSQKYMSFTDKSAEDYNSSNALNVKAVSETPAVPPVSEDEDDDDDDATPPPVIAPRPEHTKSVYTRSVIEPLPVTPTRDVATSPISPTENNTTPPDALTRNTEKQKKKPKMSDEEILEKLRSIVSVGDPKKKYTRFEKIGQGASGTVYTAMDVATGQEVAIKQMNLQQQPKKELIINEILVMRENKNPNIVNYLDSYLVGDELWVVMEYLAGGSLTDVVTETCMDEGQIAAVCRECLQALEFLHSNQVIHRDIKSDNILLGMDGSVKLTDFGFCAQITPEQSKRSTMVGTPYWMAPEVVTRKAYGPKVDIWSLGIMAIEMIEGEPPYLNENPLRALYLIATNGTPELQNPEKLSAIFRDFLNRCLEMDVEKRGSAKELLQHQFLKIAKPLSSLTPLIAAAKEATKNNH
In the case of `NS(=O)(=O)c1ccc(N/C=C2\C(=O)Nc3ccc4ncsc4c32)cc1`, the inhibition is reported as 7.33%.
`CCn1c(-c2nonc2N)nc2c(C#CCN)ncc(OCCCN)c21` was tested, and the inhibition was 2.32%.
Compound `COc1cc(C=NNc2ncnc3c2cnn3Cc2ccccc2)ccc1O` has an inhibition of -2.75%.
For `Fc1ccc(-c2ncn(C3CCNCC3)c2-c2ccnc(Oc3ccccc3)n2)cc1`, the inhibition was 1.88%.
`COc1cccc(COc2cc(-n3cnc4ccccc43)sc2C(N)=O)c1` gave an inhibition of 2.97%.
For `Nc1nonc1-c1nc2cnccc2n1C1CCCCC1`, the inhibition was -1.25%.
Compound `COc1cc2c(cc1Nc1nc(Nc3ccsc3C(N)=O)c3cc[nH]c3n1)N(C(=O)CN(C)C)CCC2` has an inhibition of 0.73%.
`NS(=O)(=O)c1ccc(-c2ccc3c(NC(=O)C4CC4)n[nH]c3c2)cc1` was tested, and the inhibition was 2.13%.
`COc1cccc(-n2ncc3c(N/N=C/c4ccncc4)ncnc32)c1` was tested, and the inhibition was 7.75%.
In the case of `Cc1cc(-c2ccco2)cc(C)c1/C=C/c1cncc(-c2nn[nH]n2)c1`, the inhibition is reported as 2.13%.
`CCn1c(-c2nonc2N)nc2c(C#CC(C)(C)O)ncc(OCC3CCNCC3)c21` was tested, and the inhibition was 7.18%.
Compound `NC(=O)c1sc(-n2cnc3cc(C(F)(F)F)ccc32)cc1OCc1ccccc1Br` has an inhibition of 2.03%.
With `CCn1c(-c2nonc2N)nc2c(C#CC(C)(C)O)nc(O[C@@H](CN)c3ccccc3)cc21` the inhibition was 14%.
For `CCn1c(-c2nonc2N)nc2c(C#CC(C)(C)O)ncc(OC[C@@H]3CCCN3)c21`, the inhibition was 7.58%.
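Note: reported values are mean percent inhibition of PAK1 activity.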
